Bioassay records as filed in PubChem BioAssay.
Rows were chosen to be rich in hits. Some 8.9% of all compounds tested hit in one or more screens of this group.
D3 antag – qHTS of D3 Dopamine Receptor Antagonist: qHTS | 360,000 tested, 2.5% active | D3R cells, DiscoveRx beta-arrestin luminescence, antagonist mode; stronger effect = lower value | max response, negative = inhibition, % | D(3) dopamine receptor (Homo sapiens), P35462; in the data active means max response below about -50%; inconclusive means no clear call, values can overlap the other calls; further: on the % scale 0 is the no-effect control and ±100 the full control effect
Target sequence (P35462 whole entry, looked up): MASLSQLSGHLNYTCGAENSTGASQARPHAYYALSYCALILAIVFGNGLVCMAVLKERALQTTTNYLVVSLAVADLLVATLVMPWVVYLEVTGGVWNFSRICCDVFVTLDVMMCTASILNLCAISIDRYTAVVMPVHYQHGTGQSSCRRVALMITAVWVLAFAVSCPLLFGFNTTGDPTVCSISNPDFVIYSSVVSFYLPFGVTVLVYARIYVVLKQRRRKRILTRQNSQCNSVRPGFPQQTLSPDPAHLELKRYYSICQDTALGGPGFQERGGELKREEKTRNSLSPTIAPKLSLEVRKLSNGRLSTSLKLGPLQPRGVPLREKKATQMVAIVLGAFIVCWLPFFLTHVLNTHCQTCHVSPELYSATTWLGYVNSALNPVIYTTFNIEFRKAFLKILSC
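Cells expressing the human receptor were seeded at 1500 cells/well, incubated overnight at 37 degrees C in 5% CO2, then exposed to library compounds with dopamine controls for 90 minutes at 37 degrees C before luminescent detection.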
KB-3-1 tox – qHTS assay for MDR1-selective chemotherapeutics: Primary screen using the parental adenocarcinoma cell KB-3-1. KB-3-1 viability, CellTiter-Glo ATP luminescence, 72 h. AID 1347075, 2019. 400,000 tested, 1.4% active. Potency, µM (doses to about 46.1 µM), usual class: cytotoxic; further: potency means the concentration at half of the fitted maximal effect; on the % scale 0 is the no-effect control and ±100 the full control effect; nearly all actives have a fitted effect of over 60% in size
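72 h, 37 °C compound treatment of KB-3-1 parental cells; CellTiter-Glo added, 10 min, luminescence read. Data corrected against DMSO-only plates and normalized before curve fitting.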
MCF10A rerep – A quantitative high throughput screen for small molecules that induce DNA re-replication in MCF 10a normal breast cells | Potency, µM (highest dose often 46.1 µM), for the others: top-dose activity, positive = re-replication, hits mostly activators | MCF 10A DNA re-replication, Hoechst nuclear intensity, 48 h | 350,000 tested, 2.9% active | AID 624296, 2012; further: potency means the concentration at half of the fitted maximal effect; % of control where 0% means no effect; nearly all actives have a fitted effect of over 50% in size
KB-V1 MDR tox – qHTS assay for MDR1-selective chemotherapeutics: Primary screen using the drug-selected MDR subline cells KB-V1; KB-V1 MDR cells viability, CellTiter-Glo, 72 h; Potency, µM (titrated, usually from 46.1 µM), usual class: cytotoxic; 400,000 tested, 3.4% active; AID 1347076, 2019; further: potency means the concentration at half of the fitted maximal effect; on the % scale 0 is the no-effect control and ±100 the full control effect; nearly all actives have a fitted effect of over 60% in size
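Following 72 h at 37 degrees C with compound, KB-V1 cell viability was read by CellTiter-Glo luminescence, medium being phenol-red-free DMEM plus 10% FBS; concentration-response parameters came from normalized, curve-fitted qHTS data.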
SW480 rereplic – A quantitative high throughput screen for small molecules that induce DNA re-replication in SW480 colon adenocarcinoma cells; Potency, µM (doses to about 46.1 µM), without a hit: at the highest dose re-replication activation, usual class: activators; AID 624297, 2012; 340,000 tested, 1.8% active; SW480 DNA re-replication, Hoechst DNA content imaging, 48 h; further: potency means the concentration at half of the fitted maximal effect; % of control where 0% means no effect; nearly all actives have a fitted effect of over 55% in size
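Image-based DNA-content assay: after two days of treatment, nuclei were labelled with the DNA dye Hoechst and imaged, and hits were compounds raising the count of nuclei showing high fluorescence intensity.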
DRD3 agonist – qHTS of D3 Dopamine Receptor Agonist: qHTS. D3R DiscoveRx beta-arrestin cells, luminescence, 90 min. max activation, %. 410,000 tested, 0.58% active. AID 652048, 2013; in the data active means max activation above about 30%; further: 0% is about no effect
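Agonist-mode cell screen: cells plated at 1500/well and incubated overnight at 37 °C, then exposed to library compounds for 90 min at 37 °C. Detection reagent was added for 30–60 min at room temperature, and luminescence was read.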
Active calls of the source: *; i = inactive; ? = inconclusive; · = no result shown; [ ] = dose if it differs, or a comment. Unless noted, the call rests on the fitted dose curve; in most records, active means well fitted curve in the direction sought with a large enough effect; inconclusive means small, poorly fitted or top-dose-only effect, or another doubt; inactive means no such curve, though single readings can be large; an effect the other way counts as inactive or inconclusive.

SMILES	D3 antag	KB-3-1 tox	MCF10A rerep	KB-V1 MDR tox	SW480 rereplic	DRD3 agonist
Cc1ccc(Cl)cc1N1CCN(C(=O)CCCn2c(=O)c3cccn3c3cccnc32)CC1	12	i	16µM*	?	?	3
CC(C)CCNC(=O)CN(Cc1ccco1)C(=O)c1snc(C(N)=O)c1N	-14	i	6%	i	1%	-5
O=C(Nc1ccccc1C(=O)N/N=C/c1ccc(F)cc1)c1ccccc1Br	5	i	4%	26µM*	-10%	2
COc1ccc2nc(NC(=O)c3nc(S(=O)(=O)Cc4cccc(C)c4)ncc3Cl)sc2c1	·	·	·	·	·	-17
O=C1c2ccccc2-c2cccnc21	-20	i	-2%	i	-10%	-7
Cc1cccc(Nc2c(O)nc[nH]c2=O)c1	-15	i	-25%	i	-5%	7
CCCCCCCCCCOCC(O)CN (stereo unspecified)	·	·	?	·	0%	-7
Nc1nnc(SCC(=O)Nc2cccnc2Cl)s1	12	i	1%	i	-7%	5
CCc1ccc(N(C(=O)c2snc(C(N)=O)c2N)C(C(=O)NC2CCCC2)c2ccco2)cc1 (stereo unspecified)	-15	?	6.5µM*	23µM*	?	-5
Cc1cc(C)cc(NC(=O)[C@H](Cc2c[nH]c3ccccc23)NC(=O)[C@@H]2Cc3ccccc3CN2)c1	-15	i	21µM*	?	18µM*	-28
Cc1ccc(S(=O)(=O)N2CCN(CC(=O)NC3CCCc4ccccc43)CC2)cc1C (stereo unspecified)	3	?	19%	?	?	-3
Cn1c(=O)c2sccc2n2c(CCC(=O)NCc3ccc(F)cc3)nnc12	·	i	·	i	·	-8
COCCNC(=O)C(=O)Nc1ccc2c(c1)N(S(=O)(=O)c1cccs1)CCC2	0	?	?	?	2.6µM*	0
CCc1nc2ccc(C(=O)Nc3cc(-c4ccccc4)ccc3OC)cn2c1N(C)CCC(C)C	60	i	·	i	·	15
Cc1cc(C)n(-c2nc3c(c(=O)[nH]c(=O)n3C)n2CC(O)COc2ccc(Cl)cc2Cl)n1 (stereo unspecified)	9	2.1µM*	?	?	?	0
O=C(CSc1oc(-c2cccs2)nc1S(=O)(=O)c1ccccc1)NC1CCCCC1	29	i	24%	3.7µM*	16%	5
O=C(O)c1cc(-c2ccco2)nn1-c1cccc(Cl)c1	0	i	5%	i	-9%	6
CC(=O)Nc1cccc(NC(=O)CN2C(=O)CCSc3ccccc32)c1	·	i	·	i	·	6
CC1(Oc2ccc(F)cc2)CCN(Cc2ccccc2OC(F)F)C1 (stereo unspecified)	-12	i	·	i	·	-2
NC(=O)CC(NC(=O)Cc1cccc2ccccc12)c1ccc(NCCOc2ccccc2)c([N+](=O)[O-])c1 (stereo unspecified)	-80*	i	-15%	?	-35%	-31
Cc1ccc(-n2ncc(C(=O)Nc3cc(Cl)cc(Cl)c3)c2C2CCNCC2)cc1C	-4	i	?	i	4.6µM*	-1
COc1ccc(C(=O)Nc2ccc(C(=O)c3ccccc3)cc2)cc1	7	i	25%	?	-60%	7
CCOc1cc(/C=N/NC(=O)CN2CCOCC2)ccc1OCc1ccccc1	-13	i	-10%	?	-16%	-4
Cc1nc2ccc(NS(=O)(=O)c3c(C)c(C)cc(C)c3C)cc2s1	-19	?	?	?	?	7
COCc1cccc(-c2csc(C(C)(O)c3cccc(F)c3)n2)c1 (stereo unspecified)	-90*	i	·	i	·	-21
SMILES	D3 antag	KB-3-1 tox	MCF10A rerep	KB-V1 MDR tox	SW480 rereplic	DRD3 agonist
O=C(COC(=O)c1ccccc1F)NC1CCCC1	-4	i	-9%	?	0%	3
O=C(Cn1ncc(Cl)c(Cl)c1=O)NC(=O)NC1CCCCC1	-68*	?	8.2µM*	?	13µM*	-13
CCOc1ccccc1N1CC(C(=O)N(CC)CC(=O)Nc2ccc3c(c2)OCCO3)CC1=O (stereo unspecified)	1	i	2%	i	2.3µM*	-5
O=C(CC1S/C(=N/N=C/c2cccnc2)NC1=O)Nc1ccccc1 (stereo unspecified)	6	i	17%	i	-1%	4
c1ccc(-c2ncc(CN3CCN(c4ccccn4)CC3)[nH]2)cc1	-105*	i	8%	i	-26%	-12
CCS(=O)(=O)c1c(Nc2ccc(F)c(Cl)c2)sc(C(=O)c2ccccc2)c1N	·	i	·	i	·	-8
COc1ccccc1Cn1cnc2cccnc21	7	i	-8%	i	-7%	-2
Cc1ccc(NC(=O)c2cc(Cl)nc3ccccc23)cc1	2	i	2%	i	-13%	0
O=S(=O)(Nc1ccc(-n2cccc2)cc1)c1ccc(Cl)c(Cl)c1	2	i	?	i	?	0
Cc1ccc(-n2nc(C(=O)N3CCN(c4cc(Cl)ccc4C)CC3)c3c4ccccc4n(C)c3c2=O)cc1	·	i	·	i	·	-11
COc1ccc(-c2cn3nc(N4CCC(C(=O)NCc5ccccc5F)CC4)sc3n2)cc1	·	i	·	i	·	13
COc1ccc2c(c1)c1c(c(=O)n(-c3cccc(C)c3)c(=O)n1CC(=O)NCCC1=CCCCC1)n2C	·	i	·	i	·	7
Cc1ccc(S(=O)(=O)NC(=O)COc2ccccc2)cc1	8	i	0%	i	-78%[1.84 µM]	-1
Cn1c(CCN2CCCCC2)nc2cc(NS(=O)(=O)c3ccc(F)cc3)ccc21	-66*	?	4%	i	1%	-4
Cc1ccc2c(c1)N(CC(=O)N1CCCC1)C(=O)c1cccnc1O2	-86*	i	1%	i	-4%	-2
CCOc1ccc(/C=C/c2ccnc3ccccc23)cc1OCC	·	i	·	?	·	·
Cc1nc2ccccc2c2oc(C(=O)N3CCN(C(=O)c4ccco4)CC3)cc12	10	i	15%	?	-3%	3
c1cc2c(cc1C1=NNC(=NC3CC3)SC1)OCCO2	-11	?	?	8.2µM*	4.1µM*	0
Cn1cc([N+](=O)[O-])c(C(=O)Nc2cc(Oc3cccnc3)cc([N+](=O)[O-])c2)n1	?	?	9.2µM*	?	10µM*	4
O=C(CCCl)Nc1nnc(SCC(=O)NC2CCCC2)s1	1	i	18µM*	i	8.2µM*	-4
C/C(=N\NC(=O)c1cccc2ccccc12)c1ccccn1	-93*	?	?	i	?	-33
O=C(CNC(=O)c1ccc(Br)o1)NCc1ccc(Cl)cc1	-13	i	26µM*	i	?	-20
